Measurements: publication PMC5540273 (PLoS ONE, 2017)
Values joined by “and” are separate entries in the source; they are usually repeats but may differ in a detail not shown here. Identical values can stand only once. Like-named read-outs stand apart in the source and are kept apart here.

Assays:
[1] = system: RPS6KA5(Kin.Dom.2-C-terminal); settings: concentration: 1 μM, replicates: in singlicate, n = 1
[2] = system: T1, RSK1(Kin.Dom.1-N-terminal); settings: concentration: 1 μM, replicates: in singlicate, n = 1
T1 construct: gene RPS6KA1

[3] = system: T2, RSK1(Kin.Dom.2-C-terminal); settings: concentration: 1 μM, replicates: in singlicate, n = 1
T2 construct: gene RPS6KA1

[4] = system: T3, RSK2(Kin.Dom.1-N-terminal); settings: concentration: 1 μM, replicates: in singlicate; n = 1
T3 construct: gene RPS6KA3

[5] = system: T4, RSK2(Kin.Dom.2-C-terminal); settings: concentration: 1 μM, replicates: in singlicate, n = 1
T4 construct: gene RPS6KA3

[6] = system: T5, RSK3(Kin.Dom.1-N-terminal); settings: concentration: 1 μM, replicates: in singlicate, n = 1
T5 construct: gene RPS6KA2

[7] = system: T6, RSK3(Kin.Dom.2-C-terminal); settings: concentration: 1 μM, replicates: in singlicate; n = 1
T6 construct: gene RPS6KA2

[8] = system: T7, RSK4(Kin.Dom.1-N-terminal); settings: concentration: 1 μM, replicates: in singlicate, n = 1
T7 construct: gene RPS6KA6

[9] = system: T8, RSK4(Kin.Dom.2-C-terminal); settings: concentration: 1 μM, replicates: in singlicate, n = 1
T8 construct: gene RPS6KA6

[10] = system: S6K1; settings: concentration: 1 μM, replicates: in singlicate; n = 1
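Further: KINOMEscan kinase panel screen.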

| Compound | %Inh [1] | %Inh [2] | %Inh [3] | %Inh [4] | %Inh [5] | %Inh [6] | %Inh [7] | %Inh [8] | %Inh [9] | %Inh [10] | %Inh ([1]; 1 µM) | %Inh ([2]; 1 µM) | %Inh ([3]; 1 µM) | %Inh ([5]; 1 µM) | %Inh ([6]; 1 µM) | %Inh ([8]; 1 µM) | %Inh ([9]; 1 µM) |
| --- | --- | --- | --- | --- | --- | --- | --- | --- | --- | --- | --- | --- | --- | --- | --- | --- | --- |
| Nc1nc(-c2cccnc2)c(-c2ccnc3ccccc23)s1 [GW684083] | 0% | 11% | 22% | 3% | 27% | 8% | 0% | 0% | 79% | 18% | – | – | – | – | – | – | – |
| COc1ccc(NC(=O)c2ccc(-c3cc(-c4nnc(C)o4)ccc3C)cc2)cc1 [GW595885] | 0% | 17% | 0% | 0% | 0% | 0% | 0% | 0% | 5% | 4% | – | – | – | – | – | – | – |
| Clc1cc(Nc2ncnc3cc[nH]c23)ccc1OCc1ccccn1 | 1% | 0% | 28% | 10% | 0% | 26% | 20% | 2% | 28% | 29% | – | – | – | – | – | – | – |
| COc1ccc(Nc2nccc(N3CCC(NC(=O)c4cccc(NC(C)=O)c4)C3)n2)cc1 (stereo not drawn) [GSK1379732] | 20% | 0% | 0% | 0% | 16% | 23% | 6% | 0% | 27% | 0% | – | – | – | – | – | – | – |
| Cc1ccc(C)c(NC(=O)NCCNc2ccnc(Nc3ccc(F)cc3)n2)c1 [GSK1379878] | 5% | 0% | 0% | 0% | 0% | 0% | 0% | 0% | 0% | 0% | – | – | – | – | – | – | – |
| FC(F)(F)c1ccc(-c2cc(-c3c[nH]nc3-c3ccccn3)ccn2)cc1 [GW599550] | 15% | 20% | 7% | 0% | 2% | 12% | 5% | 0% | 42% | 2% | – | – | – | – | – | – | – |
| CS(=O)(=O)CCNCc1ccc(-c2ccc3ncnc(Nc4ccc(OCc5ccccc5)c(Cl)c4)c3c2)o1.Cl [GW574783] | 0% | 0% | 0% | 4% | 29% | 17% | 6% | 6% | 8% | 0% | – | – | – | – | – | – | – |
| COc1ccc(-c2nc3n(c2-c2ccncc2)CCC3)cc1 [SKF-104493] | – | – | – | 0% | – | – | 0% | – | – | 0% | 10% and 0% | 0% and 4% | 93.1% and 37% | 12% and 5% | 1% and 0% | 68% and 0% | 59% and 63% |
| Clc1ccc(-c2cc(-c3c[nH]nc3-c3ccccn3)ccn2)cc1 [GW681251] | 0% | 6% | 13% | 0% | 21% | 0% | 0% | 0% | 44% | 0% | – | – | – | – | – | – | – |
| O=C(Nc1n[nH]c2nc(-c3ccco3)c(Br)cc12)c1ccc(CN2CCCC2)cc1.O=C(O)[C@H](O)[C@@H](O)C(=O)O [SB-742352] | 0% | 5% | 0% | 3% | 0% | 0% | 0% | 13% | 0% | 11% | – | – | – | – | – | – | – |
| CNc1nccc(-c2c(-c3ccc(F)cc3)ncn2CCCN2CCOCC2)n1 [SB-222516] | 17% | 5% | 0% | 9% | 55% | 3% | 0% | 7% | 87% | 2% | – | – | – | – | – | – | – |
| CS(=O)(=O)CCNCc1nc(-c2ccc3ncnc(Nc4ccc(OCc5cccc(F)c5)c(Cl)c4)c3c2)cs1.Cl [GW583340] | 9% | 22% | 10% | 0% | 0% | 0% | 11% | 0% | 25% | 6% | – | – | – | – | – | – | – |
| C[C@H]1CC[C@@H](C(=O)Nc2ccccc2)CN1c1cc(-c2ccc3c(N)n[nH]c3c2)nc(N)n1 [GSK2283293] | 0% | 18% | 8% | 0% | 21% | 0% | 9% | 0% | 23% | 0% | – | – | – | – | – | – | – |
| Cl.c1ccc(Cn2ncc3cc(Nc4ncnc5ccccc45)ccc32)cc1 [GW273749] | 5% | 11% | 3% | 0% | 0% | 0% | 0% | 0% | 17% | 4% | – | – | – | – | – | – | – |
| c1ccc(-c2ccc3c(-c4ccnc(Nc5ccc6c(c5)OCCO6)n4)cnn3n2)cc1 [GW818941] | 7% | 0% | 2% | 0% | 23% | 0% | 3% | 0% | 4% | 3% | – | – | – | – | – | – | – |
| CSc1nn2c(=O)cc(N3CCOCC3)nc2n1Cc1cccc(Cl)c1Cl [GSK2347225] | 8% | 18% | 15% | 0% | 0% | 10% | 0% | 0% | 9% | 0% | – | – | – | – | – | – | – |
| Cl.Fc1ccccc1COc1ccc(Nc2ncnc3ccc(-c4nnc(C(F)(F)F)o4)cc23)cc1Cl [GW424170] | 0% | 1% | 1% | 0% | 0% | 0% | 0% | 0% | 2% | 0% | – | – | – | – | – | – | – |

| Compound | %Inh [1] | %Inh [2] | %Inh [3] | %Inh [4] | %Inh [5] | %Inh [6] | %Inh [7] | %Inh [8] | %Inh [9] | %Inh [10] | %Inh ([1]; 1 µM) | %Inh ([2]; 1 µM) | %Inh ([3]; 1 µM) | %Inh ([5]; 1 µM) | %Inh ([6]; 1 µM) | %Inh ([8]; 1 µM) | %Inh ([9]; 1 µM) |
| --- | --- | --- | --- | --- | --- | --- | --- | --- | --- | --- | --- | --- | --- | --- | --- | --- | --- |
| Nc1n[nH]c2nnc(-c3ccccc3)cc12 [SB-517389] | 2% | 28% | 9% | 0% | 76% | 4% | 24% | 0% | 25% | 25% | – | – | – | – | – | – | – |
| FC(F)(F)c1ccc(-c2nn3ncccc3c2-c2ccnc(Nc3cccc(C(F)(F)F)c3)n2)cc1 [GW828205] | 3% | 12% | 0% | 0% | 6% | 0% | 0% | 0% | 3% | 0% | – | – | – | – | – | – | – |
| Fc1cccc(COc2ccc(Nc3ncnc4cc[nH]c34)cc2Cl)c1 | 0% | 12% | 23% | 15% | 0% | 8% | 26% | 20% | 29% | 21% | – | – | – | – | – | – | – |
| Nc1nc(-c2ccccn2)c(-c2ccnc3ccccc23)s1 [GW548057] | 33% | 5% | 39% | 0% | 9% | 0% | 1% | 0% | 76% | 0% | – | – | – | – | – | – | – |
| CCc1nc(-c2cccc(N(C)S(=O)(=O)c3ccccc3)c2)c(-c2ccnc(Nc3ccc(N4CCN(C(C)=O)CC4)nc3)n2)s1 [GSK1645895] | 2% | 26% | 24% | 0% | 1% | 8% | 23% | 0% | 20% | 7% | – | – | – | – | – | – | – |
| Nc1nc(-c2ccc3c(N)n[nH]c3c2)cc(N2CCC[C@@H](C(=O)Nc3ccccc3)C2)n1.O=C(O)C(F)(F)F.O=C(O)C(F)(F)F [GSK2288359] | 6% | 20% | 13% | 0% | 0% | 7% | 0% | 0% | 5% | 0% | – | – | – | – | – | – | – |
| Cc1ccc(O)cc1Nc1cc(C(F)(F)F)nc2ccc(-c3ccncc3)cc12 [GW630823] | 9% | 0% | 0% | 0% | 0% | 0% | 5% | 4% | 14% | 0% | – | – | – | – | – | – | – |
| Cl.Cn1ccc(-c2cccc(Nc3ccnc4cc(-c5nccs5)ccc34)c2)n1 [GW525701] | 39% | 0% | 0% | 8% | 21% | 2% | 13% | 0% | 7% | 0% | – | – | – | – | – | – | – |
| COc1ccc(Nc2nccc(N3CCC(NC(=O)Nc4ccc5c(c4)OCO5)C3)n2)cc1 (stereo not drawn) [GSK1379745] | 0% | 0% | 8% | 10% | 0% | 17% | 19% | 0% | 41% | 0% | – | – | – | – | – | – | – |
| Cl.O=S(=O)(c1cccc(F)c1)c1ccc(Nc2ncnc3cc(Br)sc23)cc1Cl [GSK306886] | 4% | 17% | 17% | 0% | 0% | 0% | 31% | 0% | 14% | 0% | – | – | – | – | – | – | – |
| O=c1cc(N2CCOCC2)nc2n(Cc3cccc(Cl)c3)ccn12 [GSK2296823] | 7% | 10% | 0% | 21% | 27% | 0% | 0% | 0% | 19% | 0% | – | – | – | – | – | – | – |
| CCCc1ccc(S(=O)(=O)NC2CCN(c3ccnc(Nc4ccc(OC)cc4)n3)C2)cc1 (stereo not drawn) [GSK1379737] | 7% | 0% | 0% | 2% | 13% | 0% | 0% | 0% | 0% | 16% | – | – | – | – | – | – | – |
| Nc1nccc2scc(-c3ccc4c(c3)CCN4C(=O)Cc3cc(F)ccc3F)c12 [GSK2587663] | 0% | 12% | 15% | 3% | 7% | 29% | 0% | 0% | 13% | 0% | – | – | – | – | – | – | – |
| Cn1ccc2ncnc(Oc3ccc(NC(=O)Nc4cccnc4)c(Cl)c3)c21 | 13% | 0% | 41% | 1% | 0% | 0% | 17% | 0% | 3% | 0% | – | – | – | – | – | – | – |
| C[C@@H]1CCN(C(=O)CO)C[C@@H]1N(C)c1ncnc2[nH]ccc12 | 13% | 0% | 4% | 0% | 0% | 0% | 23% | 0% | 30% | 1% | – | – | – | – | – | – | – |
| Oc1ccc2ncnc(Nc3ccc(OCc4ccccc4)cc3)c2c1 [GI262866] | 0% | 0% | 0% | 0% | 0% | 5% | 0% | 0% | 0% | 0% | – | – | – | – | – | – | – |
